Assay results as given in PubChem BioAssay (Tox21).
Records with an inconclusive call do not appear. The source made the active and inactive calls. The call rests on the fitted dose curve; in most records, active means well fitted cell-killing curve with a large enough effect in the repeat runs; inconclusive means weak or mixed curves, or effect the other way; inactive means no such curve, though single readings can be large or run the other way.

assay: qHTS assay to identify small molecule antagonists of the sonic hedgehog signaling (Shh) pathway - cell viability counter screen (AID 1259367); details: NIH/3T3 Gli1-Luc viability, CellTiter-Fluor, 24 h; series mostly up to 92.4 µM; viability change, negative = cytotoxic: at the top concentration; further: nearly all actives have a fitted effect of over 55% in size
Text: National Center for Advancing Translational Sciences [NCATS]
NIH Chemical Genomics Center [NCGC]
U.S. Environmental Protection Agency [EPA]
National Institutes of Environmental Health Sciences [NIEHS]
National Toxicology Program [NTP]
U.S. Food and Drug Administration [FDA]
The sonic hedgehog (Shh) pathway is essential for normal embryonic development. Dysregulation of the Shh pathway can cause severe developmental defects in organs. Therefore chemicals that interfere with the pathway are potential developmental toxicants. A cell line designated 3T3Gli1-Luc (DMB/OARSA/CFSAN/FDA, Laurel, MD), a NIH/3T3 derived clone containing stably integrated Gli1-Luc reporter is used to detect chemical interference of the Shh pathway, by changes in the expression of the firefly Luc gene under the control of the Gli1 transcriptional response element. This cell line was used to screen Tox21 libraries for identifying and prioritizing the potential developmental toxicants that interfere Shh pathway. Conditioned medium-stimulated mode was used to screen for chemicals inhibiting Shh signaling. The cytotoxicity of the compounds was tested in parallel by measuring the cell viability using CellTiter-Fluor assay system (Promega, Madison, WI) in the same wells.
Tox21 Assay Protocol Summary:
3T3 Gli1-Luc cells were dispensed at 2,000 per well in 5uL of culture medium into white solid bottom 1536-well plates (Greiner Bio-One, Monroe, NC) using a Multidrop Combi (Thermo Scientific, Waltham, MA) dispenser. The assay plates were incubated at 37 C and 5% CO2 for 4hr, and then 23nL of compounds dissolved in DMSO and positive control were transferred using a Pintool station (Wako, San Diego, CA). The compound transfer was followed by the addition of 1ul conditioned medium or assay buffer using two separate tips of Flying Reagent Dispenser (FRD, Aurora Discovery, San Diego, CA). The assay plates were incubated at 37C and 5% CO2 for 24hr. For viability read, after 23hr of compound treatment, 1uL of CellTiter-Fluor reagent (Promega Corporation, Madison, WI) was added to each well of the assay plates using Flying Reagent Dispenser (FRD, Aurora Discovery, San Diego, CA) and incubated the assay plates at 37C for 1hr. The fluorescence signal was quantified using a ViewLux plate reader (Perkin Elmer, Shelton, CT).
On the % scale 0 is the no-effect control and ±100 the full control effect; potency means the concentration at half of the fitted maximal effect.

Structure (SMILES) | viability change, negative = cytotoxic | Potency
CN(C)c1ccc(N(C)C)cc1 | 11.9% (inactive) | 
C=CC(C)=O | 1.62% (inactive) | 
N#Cc1cc(I)c(O)c(I)c1 | -13.7% (inactive) | 
CCOP(=S)(Oc1ccc([N+](=O)[O-])cc1)c1ccccc1 (stereo not given) | 3.83% (inactive) | 
CC[C@H]1C[C@H]2[C@@H]3CCC4=CC(=O)CC[C@@H]4[C@H]3CC[C@]2(C)[C@H]1O | -0.0367% [at 42.5 µM] (inactive) | 
CCCCN=C=O | 12.1% (inactive) | 
CCC(Cl)CCl (stereo not given) | 2.71% (inactive) | 
C=CCC1([C@H](C)CCC)C(=O)NC(=O)NC1=O | -0.759% (inactive) | 
O=C1CN=C(c2ccccc2)c2cc(Cl)ccc2N1CC1CC1 | -20.9% (inactive) | 
Cc1c(F)c(F)c(COC(=O)C2C(/C=C(\Cl)C(F)(F)F)C2(C)C)c(F)c1F (stereo not given) | 0.538% (inactive) | 
ClP(Cl)(Cl)(Cl)Cl | 0.164% (inactive) | 
O=NN1CCNCC1 | -5.09% (inactive) | 
CC1Sc2c(C(=O)O)c(=O)c3cc(F)c(N4CCNCC4)cc3n21 (stereo not given) | 3.94% [at 42.5 µM] (inactive) | 
c1ccc(CN2CCNCC2)cc1 | -8.19% [at 240 µM] (inactive) | 
O=C(Nc1ccccc1)Nc1cnns1 | 1.27% (inactive) | 
CCCCN(N=O)C(=N)N[N+](=O)[O-] | -21.8% (inactive) | 
O=C(CBr)OCc1ccccc1 | -6.42% (inactive) | 
O=C(C(Cl)(Cl)Cl)C(Cl)(Cl)Cl | 1.96% (inactive) | 
CCCCCCC#N | 14.1% (inactive) | 
CN1C(=O)C(O)N=C(c2ccccc2)c2cc(Cl)ccc21 (stereo not given) | -4.97% (inactive) | 

Structure (SMILES) | viability change, negative = cytotoxic | Potency
COC1=CC(=O)O[C@@H](CCc2ccccc2)C1 | 20.3% (inactive) | 
[CH3][Sn]([CH3])([Cl])[Cl] | -11.3% (inactive) | 
N#C/C(N)=C(/N)C#N | -6.86% (inactive) | 
CC(=O)NC1CCSC1=O (stereo not given) | 1.67% [at 42.5 µM] (inactive) | 
Clc1ccc(C2(Cn3cncn3)CC(Br)CO2)c(Cl)c1 (stereo not given) | 3.05% (inactive) | 
NCCCNCCCN | -0.788% (inactive) | 
Clc1ccc(C(OCCN2CCCCC2)c2ccccc2)cc1 (stereo not given) | -4.5% [at 42.5 µM] (inactive) | 
O=C(NC(=O)c1c(F)cccc1F)Nc1ccc(OC(F)(F)C(F)OC(F)(F)F)c(Cl)c1 (stereo not given) | 3.29% [at 42.5 µM] (inactive) | 
CCC(COC(=O)c1cc(OC)c(OC)c(OC)c1)(c1ccccc1)N(C)C (stereo not given) | -1.33% [at 42.5 µM] (inactive) | 
O=C(O)COc1ccc(Cl)cc1 | 4.82% (inactive) | 
O=C(O)C(F)(F)C(F)(F)C(F)(F)C(F)(F)C(F)(F)C(F)(F)C(F)(F)C(F)(F)C(F)(F)F | 3.98% (inactive) | 
CN1C(=O)NC(=O)C(C)(C2=CCCCC2)C1=O (stereo not given) | -0.156% [at 42.5 µM] (inactive) | 
CO/C=C(/C(=O)OC)c1ccccc1COc1cccc(C(F)(F)F)n1 | -13.2% (inactive) | 
O=C1NCN(c2ccccc2)C12CCN(CCCOc1ccc(F)cc1)CC2 | -22.4% [at 42.5 µM] (inactive) | 
II | -8.14% (inactive) | 
CNC(C)Cc1ccccc1OC (stereo not given) | 0.318% [at 42.5 µM] (inactive) | 
O=C(NC(=O)c1c(F)cccc1F)Nc1cc(Cl)c(Oc2ncc(C(F)(F)F)cc2Cl)c(Cl)c1 | -16.1% (inactive) | 
C=CC(=O)OCC(C)C | 1.21% (inactive) | 
IC(I)=C(I)I |  | 17.2 µM (active)
O=NN1CCCCCC1 | 2.68% (inactive) | 
